We go through 6 compounds from PubChem BioAssay.

Assay [1] can be described thus: compounds altering circadian rhythm period length – cell-based, LOPAC library, luminescence reporter (AID 2774; call rule not given here;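 note: values are relative to mean of DMSO wells on each plate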). The note with it: circadian reporter cells, at 7 µM, actives lie on both sides.
Assay [2] relates to Hepatitis C virus NS3 helicase. The assay can be described thus: blockers of NS3h binding to ssDNA – biochemical, fluorescence polarization, LOPAC1280 library, primary screen (AID 687035; in the data active = inhibition above about 37%). The note with it: Purified HCV NS3 helicase, Cy5-dT15 ssDNA binding fluorescence polarization; stronger effect = higher value; concentration not given here.
A short description of assay [3]: compounds altering Cy5-DNA-NS3h complex signal – biochemical, LOPAC1280, artefact control for HCV NS3 helicase inhibitor project (AID 687037; call rule not given here). The note with it: Cy5-DNA-NS3h complex fluorescence interference counterscreen.
A short description of assay [4]: EMT-state selective cytotoxicity in co-culture – imaging, PC-3E GFP, TEM4-18 mCherry, primary screen (AID 1345086;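 active = compounds killing one labelled cell type while sparing the other, by normalised counts and ratio limits, not self-fluorescent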;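 for all read-outs here: cells exposed to compound for 72 h before imaging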;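 for red/green cell ratio (normalised): normalised mesenchymal count divided by normalised epithelial count so high means epithelial killing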). As to conditions: PC-3E GFP / TEM4-18 mCherry co-culture, imaging cell counts, at 1 µM; for red/green cell ratio (normalised): actives lie on both sides, counts scaled to control wells, 1 = unselective.
Assay [5] is described as follows: viability loss with induced miR-34 in A549 – imaging, A549 dox-inducible miR-34, nuclei and caspase counts, primary screen (AID 1347080). As to conditions: A549 miR-34 inducible, Hoechst nuclei count, 48 h.
A short description of assay [6]: blockers of cellular phospholipid synthesis – cell-based, LOPAC library, screen 4, primary screen (AID 1347384; call rule not given here). The note with it: animal cells, phospholipid biosynthesis inhibition screen; at 10 µM.
The nature of assay [7]: galactose survival enhancers in mitochondrial complex I cybrids – cell-based, galactose medium, ATP luminescence, primary screen (AID 1645843;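 active = z-score of at least 1.8 in each of two replicates, scored against plate mean and spread of sample wells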;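 note: positive z means more ATP and so rescue of galactose-driven cybrid death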). The note with it: complex I mutant cybrid cells, 72 h, stronger effect = higher value.
A short description of assay [8]: P. berghei load reduction in hepatocytes – cell-based, HepG2, luciferase luminescence, HepG2 viability, primary screen (AID 624349; in the data active = parasite load remaining mostly below about 12%, no sharp cut-off; inactive = mostly above about 10%;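 note: 100% = mean of DMSO negative control wells on the same plate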). As to conditions: P. berghei liver stage in HepG2, luciferase luminescence, concentration not given here; parasite load remaining: stronger effect = lower value; viability: measured here: HepG2 viability without parasites.
A short description of assay [9]: MELAS cybrid and Rieske KO viability enhancers – cell-based, MELAS cybrids, Rieske KO mouse fibroblasts, CellTiter-Glo, primary screen (AID 1508586;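 active = mean z-score across replicates of 1.96 or higher in either the MELAS or the Rieske mutant cell line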;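 note: z relative to plate mean and SD of compound and empty wells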). The note with it: low glucose.
Assay [10] concerns the target NAD(+) hydrolase SARM1 (Homo sapiens) (UniProt Q6SZW1). Nature of the assay: blocking NAD cleavage by SARM1 SAM-TIR – cell lysate, NAD-Glo luminescence (AID 1508614;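 active = compound whose remaining NAD level is above about 45 nM, limit read from the data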;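 note: higher remaining NAD means stronger inhibition of SARM1 NADase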). As to conditions: SAM-TIR HEK293T lysate NADase, at 1 µM, stronger effect = higher value.
The target of assay [11] is Mitogen-activated protein kinase 7 (Homo sapiens) (UniProt Q13164). The assay can be described thus: Gal4-ERK5 driven luciferase induction – cell-based, HTS, primary screen (AID 1508626;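 active = luciferase signal above three times the same-plate solvent-only control wells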;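 note: luciferase driven by Gal4-ERK5 fusion binding five Gal4 sites before minimal TATA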). The note with it: HeLa Gal4-ERK5 transactivation, 18 h, at 5 µM, stronger effect = higher value.
Assay [12] is described as follows: compounds altering viability of human ES cells (AID 493140; call rule not given here;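 note: cells exposed to compounds for four days before counting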). The note with it: human embryonic stem cell survival screen; stronger effect = higher value.
Setting [13] is: measured here: epithelial PC-3E GFP cell survival.
Setting [14] is: measured here: mesenchymal TEM4-18 mCherry cell survival.
Where [15] appears, read: stronger effect = lower value, cell number ratio, induced over uninduced.
[16] abbreviates: measured here: relative caspase fold change +Dox/-Dox.
Setting [17] is: measured here: total cells with miR-34 induction, stronger effect = lower value.
Setting [18] is: measured here: total cells without miR-34 induction.
[19] abbreviates: MELAS cybrid survival, CellTiter-Glo 48 h, stronger effect = higher value.
The mark [20] stands for this setting: Rieske KO mouse fibroblast survival, CellTiter-Glo 72 h.

Several values for one entry are separate records, joined by “and”; a condition that tells them apart may be missing. Equal entries are not always repeated. Activity calls are given as the source filed them.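 Rule for the calls, unless noted: active = compounds whose cell count with miR-34 switched on is under 0.7 times the count with it off; inactive = the rest.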

NAD(+) hydrolase SARM1 (Homo sapiens), sequence (Q6SZW1 whole entry, looked up, the tested form may be a part): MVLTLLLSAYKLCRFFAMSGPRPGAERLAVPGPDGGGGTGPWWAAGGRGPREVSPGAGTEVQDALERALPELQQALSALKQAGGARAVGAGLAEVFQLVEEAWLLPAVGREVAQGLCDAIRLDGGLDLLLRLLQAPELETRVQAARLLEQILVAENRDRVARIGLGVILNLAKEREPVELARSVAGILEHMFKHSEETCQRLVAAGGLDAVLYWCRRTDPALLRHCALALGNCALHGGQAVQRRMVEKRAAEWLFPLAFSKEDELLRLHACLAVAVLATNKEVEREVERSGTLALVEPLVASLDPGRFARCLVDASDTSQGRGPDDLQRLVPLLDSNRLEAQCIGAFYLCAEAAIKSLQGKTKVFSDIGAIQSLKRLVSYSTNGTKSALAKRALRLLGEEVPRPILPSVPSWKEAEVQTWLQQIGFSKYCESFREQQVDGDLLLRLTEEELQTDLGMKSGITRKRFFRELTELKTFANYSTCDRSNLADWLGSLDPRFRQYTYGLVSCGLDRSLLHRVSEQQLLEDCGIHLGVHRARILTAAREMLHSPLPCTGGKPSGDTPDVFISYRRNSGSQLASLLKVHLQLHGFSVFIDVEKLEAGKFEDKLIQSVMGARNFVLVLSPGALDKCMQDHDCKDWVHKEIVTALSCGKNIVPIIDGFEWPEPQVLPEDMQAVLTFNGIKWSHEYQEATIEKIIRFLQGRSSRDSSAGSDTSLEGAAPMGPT
Mitogen-activated protein kinase 7 (Homo sapiens), sequence (Q13164 whole entry, looked up, the tested form may be a part): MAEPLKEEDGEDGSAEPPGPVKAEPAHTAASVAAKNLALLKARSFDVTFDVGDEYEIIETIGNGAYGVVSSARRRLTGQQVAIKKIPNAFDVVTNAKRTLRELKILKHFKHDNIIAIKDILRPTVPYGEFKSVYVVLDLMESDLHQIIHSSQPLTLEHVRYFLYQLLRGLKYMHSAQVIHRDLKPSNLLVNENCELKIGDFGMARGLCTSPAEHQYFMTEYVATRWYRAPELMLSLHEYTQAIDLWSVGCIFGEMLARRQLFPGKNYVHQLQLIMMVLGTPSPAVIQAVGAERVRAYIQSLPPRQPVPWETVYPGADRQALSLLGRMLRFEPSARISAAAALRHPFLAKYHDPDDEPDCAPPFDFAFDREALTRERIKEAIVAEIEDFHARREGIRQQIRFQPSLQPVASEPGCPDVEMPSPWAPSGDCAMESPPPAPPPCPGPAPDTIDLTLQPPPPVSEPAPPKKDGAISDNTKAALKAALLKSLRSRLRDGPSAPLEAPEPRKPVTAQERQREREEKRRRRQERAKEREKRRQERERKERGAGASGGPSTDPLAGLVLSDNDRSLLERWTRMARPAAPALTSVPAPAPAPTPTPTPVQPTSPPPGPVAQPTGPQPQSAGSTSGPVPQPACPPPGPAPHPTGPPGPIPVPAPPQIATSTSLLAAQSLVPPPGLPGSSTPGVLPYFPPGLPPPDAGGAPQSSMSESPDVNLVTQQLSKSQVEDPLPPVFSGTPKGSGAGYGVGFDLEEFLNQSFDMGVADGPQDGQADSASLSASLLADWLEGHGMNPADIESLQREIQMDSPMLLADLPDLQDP

Take `CN1C2CCC1CC(OC(=O)c1c[nH]c3ccccc13)C2` (centres undefined): in assay [1], the period change is 0.005 h (inactive). For the same compound, the inhibition in assay [2] was 0% (inactive). For the same compound, the fluorescence ratio (interference) in [3] was 1 (inactive). Further, in assay [4], the red/green cell ratio (normalised) was 1.09 (inactive). The normalised cell number in assay [4] (setting [13]) was determined as 0.93; in assay [4] (setting [14]), 1.02. Also, the fold change in [5] (setting [15]) is 0.997 (inactive) and 0.976 (inactive) and 0.922 (inactive); in [5] (setting [16]), 1.28 and 0.664 and 2.09. In addition, the cell count in assay [5] (setting [17]) is 10100 and 8850 and 6980; in assay [5] (setting [18]), 10100 and 9070 and 7570. Also, in [6], the compound was called inactive. In addition, the z-score in assay [7] was -0.34 (inactive) and 0.77 (inactive).

Turning to `COC1CC2CCC(C)C(O)(O2)C(=O)C(=O)N2CCCCC2C(=O)OC(C(C)CC2CCC(O)C(OC)C2)CC(=O)C(C)/C=C(\C)C(O)C(OC)C(=O)C(C)CC(C)/C=C/C=C/C=C/1C` (centres undefined), the parasite load remaining in assay [8] was 60.9% (inactive). Besides, the viability in assay [8] amounted to 98.1%. For the same compound, the red/green cell ratio (normalised) in assay [4] was 1.36 (inactive). Also, the normalised cell number in assay [4] (setting [13]) was found to be 0.36; in assay [4] (setting [14]) it was 0.49. Further, the fold change in assay [5] (setting [15]) was 0.865 (inactive); in assay [5] (setting [16]), 3.67. The cell count in [5] (setting [17]) amounted to 7720; in assay [5] (setting [18]), 8920.

On to `CC1CC(OC(=O)C(O)c2ccccc2)CC(C)(C)C1` (centres undefined), for which the red/green cell ratio (normalised) in assay [4] was 1 (inactive). Further, the normalised cell number in assay [4] (setting [13]) and in assay [4] (setting [14]) was 1.03 in each case. Besides, the fold change is 0.925 (inactive) and 0.927 (inactive) in [5] (setting [15]); 0.697 and 0.603 in assay [5] (setting [16]). The cell count in assay [5] (setting [17]) was 7310 and 7360; in assay [5] (setting [18]) it was 7900 and 7940. The z-score in [9] (setting [19]) is -0.227 (inactive); in [9] (setting [20]) it was -0.184. Further, the remaining NAD in assay [10] is 10 nM (inactive).

Take `CCOC(=O)CC(=O)N1CCSC1COc1ccccc1OC` (centres undefined): the red/green cell ratio (normalised) in assay [4] was 1.03 (inactive). The normalised cell number in assay [4] (setting [13]) stood at 0.9; in [4] (setting [14]) it was 0.93. The fold change was 0.901 (inactive) and 0.963 (inactive) in [5] (setting [15]); 1.01 and 0.429 in [5] (setting [16]). The cell count is 7560 and 7640 in assay [5] (setting [17]); 8380 and 7930 in [5] (setting [18]). The z-score is -0.272 (inactive) in [9] (setting [19]) and -0.0679 in [9] (setting [20]). The remaining NAD in [10] was 10 nM (inactive).

As for `Cc1cc(-n2c(=O)[nH]c(=O)n(C)c2=O)ccc1Oc1ccc(SC(F)(F)F)cc1`, the parasite load remaining in assay [8] is 24.3% (inactive). For the same compound, in [8], the viability was found to be 72%. For the same compound, in assay [4], the red/green cell ratio (normalised) was 0.98 (inactive). Also, the normalised cell number in assay [4] (setting [13]) was determined as 1.07; in assay [4] (setting [14]) it was 1.05. Further, the fold change in assay [5] (setting [15]) is 0.875 (inactive) and 0.912 (inactive); in assay [5] (setting [16]) it was 1.01 and 1.07. In addition, the cell count in assay [5] (setting [17]) was 7860 and 10300; in assay [5] (setting [18]), 8980 and 11300. The z-score in assay [9] (setting [19]) is -0.0992 (inactive) and -0.247 (inactive) and 0.135 (inactive); in assay [9] (setting [20]), -0.203 and -0.144 and -0.234; in [7], 0.65 (inactive). Besides, the remaining NAD in assay [10] is 10 nM (inactive). In addition, the luciferase signal in assay [11] is 136 AU (inactive).

In the case of `CCC(NC(C)C)C(O)c1ccc(O)c(O)c1` (centres undefined), the period change in [1] was 0.18 h (inactive). Besides, the survival in assay [12] was 6.67 (inactive). In assay [8], the parasite load remaining is 55.9% (inactive) and 47.9% (inactive). Moreover, the viability in assay [8] is 94.3% and 104%. For the same compound, the inhibition in assay [2] was -1% (inactive). For the same compound, the fluorescence ratio (interference) in [3] is 0.9 (inactive). Further, the red/green cell ratio (normalised) in assay [4] was 1.04 (inactive). Besides, the figures for the normalised cell number in assay [4] (setting [13]) and in assay [4] (setting [14]) were 0.9 and 0.93, respectively. In addition, the fold change in assay [5] (setting [15]) was 1.08 (inactive) and 0.894 (inactive) and 0.889 (inactive); in [5] (setting [16]), 0.697 and 1.09 and 4.01. The cell count in assay [5] (setting [17]) was 10800 and 8990 and 12000; in assay [5] (setting [18]), 9990 and 10100 and 13500. Also, in [6], the compound was called inactive. Further, the values for the z-score in [9] (setting [19]), in assay [9] (setting [20]) and in [7] were -0.772 (inactive), -0.513 and -1.29 (inactive), respectively. Besides, the remaining NAD in assay [10] was 10 nM (inactive). Besides, the luciferase signal in assay [11] was 212 AU (inactive).
